This passage reports cell viability results from the supplement of paper PMC10981050.

Common to all, as to assay: cell viability relative to vehicle control; higher = less cytotoxic
Holding throughout (settings): 10 µM

One test relates to K562. The gist of the method:
(§1)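 Screening covered the Selleck bioactive, kinase and epigenetic probe libraries, less identity-inconsistent compounds, on CRISPR-edited mutant clones and isogenic wild-type clones of four leukaemia lines. Cells, at 2000 per well in 50 µL medium, received a single 10 µM acoustically dispensed dose. After 48 h the supernatant was removed and CellTiter-Glo luminescence was read. Viability was analysed in Genedata Screener as percent of the on-plate vehicle control.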

The next test concerns MARIMO. Put shortly: as §1
The next test has as its system MOLM14. Put shortly:
as §1

The next test relates to OCI-AML2. Put shortly: as §1

Values joined by “and” are separate entries in the source; they are usually repeats but may differ in a detail not shown here. Equal values may be shown once.

By cell viability is commonly meant a read-out of living cells in per cent, often relative to untreated cells.

Turning to `C/C=C(\C)C(=O)OC1c2c(ccc3ccc(=O)oc23)OC(C)(C)C1OC(=O)/C(C)=C/C` (configuration not stated) [Praeruptorin B], the cell viability with K562 (SRSF2 genotype: SRSF2 P95H/wt) is 83.5% and 92.2%; in the test with K562 (SRSF2 genotype: SRSF2 wt/wt), 90.4%; in the test with MARIMO (SRSF2 genotype: SRSF2 P95H/wt), 84.4%; in the test with MARIMO (SRSF2 genotype: SRSF2 wt/wt), 111%; in the test with MOLM14 (SRSF2 genotype: SRSF2 P95H/wt), 109%; in the test with MOLM14 (SRSF2 genotype: SRSF2 wt/wt), 94.7%. In addition, the results for the cell viability with OCI-AML2 (SRSF2 genotype: P95H/wt) and with OCI-AML2 (SRSF2 genotype: wt/wt) were 89.5% and 91.6%, respectively.

As to `CCN(CC)CCCCNc1ncc2cc(-c3cc(OC)cc(OC)c3)c(NC(=O)NC(C)(C)C)nc2n1`, the cell viability with K562 (SRSF2 genotype: SRSF2 P95H/wt) is 46.4% and 47.9%; in the test on K562 (SRSF2 genotype: SRSF2 wt/wt), 49.4%; in the test on MARIMO (SRSF2 genotype: SRSF2 P95H/wt), 54.2%; in the test with MARIMO (SRSF2 genotype: SRSF2 wt/wt), 51.9%; in the test on MOLM14 (SRSF2 genotype: SRSF2 P95H/wt) it was 48.3%; in the test with MOLM14 (SRSF2 genotype: SRSF2 wt/wt) it was 47.7%. Besides, the cell viability in the test on OCI-AML2 (SRSF2 genotype: P95H/wt) turned out to be 38.1%; with OCI-AML2 (SRSF2 genotype: wt/wt) it was 40.1%.

`CC[C@H]1OC(=O)[C@H](C)[C@@H](O[C@H]2C[C@@](C)(OC)[C@@H](O)[C@H](C)O2)[C@H](C)[C@@H](O[C@@H]2O[C@H](C)C[C@H](N(C)C)[C@H]2O)[C@](C)(O)C[C@@H](C)CN(C)[C@H](C)[C@@H](O)[C@]1(C)O` [Azithromycin Dihydrate]: the cell viability in the test with K562 (SRSF2 genotype: SRSF2 P95H/wt) was 86.8% and 80.4%; with K562 (SRSF2 genotype: SRSF2 wt/wt), 82.7%; in the test on MARIMO (SRSF2 genotype: SRSF2 P95H/wt), 86%; with MARIMO (SRSF2 genotype: SRSF2 wt/wt) it was 83.7%; with MOLM14 (SRSF2 genotype: SRSF2 P95H/wt), 86.8%; in the test on MOLM14 (SRSF2 genotype: SRSF2 wt/wt), 93.3%. In addition, the cell viability with OCI-AML2 (SRSF2 genotype: P95H/wt) is 77.9%; in the test with OCI-AML2 (SRSF2 genotype: wt/wt), 88%.

For `CCOc1ccc(Cc2cc([C@@H]3O[C@H](CO)[C@@H](O)[C@H](O)[C@H]3O)ccc2Cl)cc1` [Dapagliflozin], the cell viability was 93.8% and 97.1% in the test with K562 (SRSF2 genotype: SRSF2 P95H/wt); 105% in the test with K562 (SRSF2 genotype: SRSF2 wt/wt); 102% in the test on MARIMO (SRSF2 genotype: SRSF2 P95H/wt); 96.9% with MARIMO (SRSF2 genotype: SRSF2 wt/wt); 95.9% in the test with MOLM14 (SRSF2 genotype: SRSF2 P95H/wt); 99.4% in the test on MOLM14 (SRSF2 genotype: SRSF2 wt/wt). Also, the cell viability in the test on OCI-AML2 (SRSF2 genotype: P95H/wt) was 97.7%; with OCI-AML2 (SRSF2 genotype: wt/wt), 105%.

For the compound `C=CC(=O)Nc1cc(N2CCN(CC)CC2)ccc1Nc1cc(N(C)C(=O)Nc2c(Cl)c(OC)cc(OC)c2Cl)ncn1`, the cell viability with K562 (SRSF2 genotype: SRSF2 P95H/wt) was 26.8% and 16.8%; in the test on K562 (SRSF2 genotype: SRSF2 wt/wt), 28.7%; in the test on MARIMO (SRSF2 genotype: SRSF2 P95H/wt), 37.6%; in the test on MARIMO (SRSF2 genotype: SRSF2 wt/wt) it was 31.7%; in the test on MOLM14 (SRSF2 genotype: SRSF2 P95H/wt) it was 0.69%; with MOLM14 (SRSF2 genotype: SRSF2 wt/wt), 0.44%. For the same compound, the results for the cell viability in the test with OCI-AML2 (SRSF2 genotype: P95H/wt) and in the test with OCI-AML2 (SRSF2 genotype: wt/wt) were 1.37% and 1.1%, respectively.

Turning to `C[C@@H](CC[C@@]1(O)O[C@H]2C[C@H]3[C@@H]4CC[C@@H]5C[C@@H](O[C@@H]6O[C@H](CO)[C@H](O)[C@H](O)[C@H]6O[C@@H]6O[C@H](CO)[C@@H](O)[C@H](O)[C@H]6O)CC[C@]5(C)[C@H]4CC[C@]3(C)[C@H]2[C@@H]1C)CO[C@@H]1O[C@H](CO)[C@@H](O)[C@H](O)[C@H]1O` [Timosaponin BII], the cell viability was 93.3% and 90.7% with K562 (SRSF2 genotype: SRSF2 P95H/wt); 89.5% with K562 (SRSF2 genotype: SRSF2 wt/wt); 102% in the test with MARIMO (SRSF2 genotype: SRSF2 P95H/wt); 107% with MARIMO (SRSF2 genotype: SRSF2 wt/wt); 96% with MOLM14 (SRSF2 genotype: SRSF2 P95H/wt); 93.5% in the test with MOLM14 (SRSF2 genotype: SRSF2 wt/wt). Moreover, the cell viability with OCI-AML2 (SRSF2 genotype: P95H/wt) turned out to be 49.8%; in the test with OCI-AML2 (SRSF2 genotype: wt/wt), 73.6%.

In the case of `C[C@]12CCC(=O)C=C1CC[C@@H]1[C@@H]2[C@@H](O)C[C@@]2(C)[C@H]1CC[C@]2(O)C(=O)CO` [Hydrocortisone (Cortisol)], the cell viability in the test on K562 (SRSF2 genotype: SRSF2 P95H/wt) was 99.7% and 98.6%; in the test with K562 (SRSF2 genotype: SRSF2 wt/wt), 110%; with MARIMO (SRSF2 genotype: SRSF2 P95H/wt), 105%; with MARIMO (SRSF2 genotype: SRSF2 wt/wt), 99%; with MOLM14 (SRSF2 genotype: SRSF2 P95H/wt), 107%; in the test on MOLM14 (SRSF2 genotype: SRSF2 wt/wt), 100%. The cell viability with OCI-AML2 (SRSF2 genotype: P95H/wt) came to 109%; in the test with OCI-AML2 (SRSF2 genotype: wt/wt), 118%.

With `O=C(CCCCCCC(=O)Nc1ccccc1)NO` [Vorinostat (SAHA, MK0683)], the cell viability with K562 (SRSF2 genotype: SRSF2 P95H/wt) is 1.62% and 17.9%; in the test with K562 (SRSF2 genotype: SRSF2 wt/wt), 10.1%; in the test on MARIMO (SRSF2 genotype: SRSF2 P95H/wt), 4.92%; with MARIMO (SRSF2 genotype: SRSF2 wt/wt) it was 8.5%; with MOLM14 (SRSF2 genotype: SRSF2 P95H/wt), 0.83%; in the test on MOLM14 (SRSF2 genotype: SRSF2 wt/wt) it was 0.28%. The cell viability in the test on OCI-AML2 (SRSF2 genotype: P95H/wt) is 1.15%; in the test with OCI-AML2 (SRSF2 genotype: wt/wt) it was 4.64%.

Regarding `Cc1cc2c(C(N)=O)cccc2n1-c1nc2c(c(NCc3ccccc3)n1)COCC2`, the cell viability is 0.8% and 0.75% with K562 (SRSF2 genotype: SRSF2 P95H/wt); 0.74% with K562 (SRSF2 genotype: SRSF2 wt/wt); 0.6% in the test with MARIMO (SRSF2 genotype: SRSF2 P95H/wt); 1.05% in the test on MARIMO (SRSF2 genotype: SRSF2 wt/wt); 0.36% in the test on MOLM14 (SRSF2 genotype: SRSF2 P95H/wt); 0.42% in the test on MOLM14 (SRSF2 genotype: SRSF2 wt/wt). The cell viability came to 0.35% in the test with OCI-AML2 (SRSF2 genotype: P95H/wt) and 0.49% in the test on OCI-AML2 (SRSF2 genotype: wt/wt).
